From PubChem
Shown is part of a subset that was picked to be rich in hits.
TbREL1 inh – TbREL1 inhibition, primary screen; P86926; TbREL1 RNA ligation, FRET fluorescence; inhibition, % at 9.66 µM; hit rate 0.49% among 89,000; AID 1117264;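 active = inhibition above the mean inhibition across all screened compounds plus 3 SD, cut at about 11% in these data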;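 also: 0% = plate median of test wells and 100% = NSC42067 control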
Target sequence (P86926 whole entry, looked up): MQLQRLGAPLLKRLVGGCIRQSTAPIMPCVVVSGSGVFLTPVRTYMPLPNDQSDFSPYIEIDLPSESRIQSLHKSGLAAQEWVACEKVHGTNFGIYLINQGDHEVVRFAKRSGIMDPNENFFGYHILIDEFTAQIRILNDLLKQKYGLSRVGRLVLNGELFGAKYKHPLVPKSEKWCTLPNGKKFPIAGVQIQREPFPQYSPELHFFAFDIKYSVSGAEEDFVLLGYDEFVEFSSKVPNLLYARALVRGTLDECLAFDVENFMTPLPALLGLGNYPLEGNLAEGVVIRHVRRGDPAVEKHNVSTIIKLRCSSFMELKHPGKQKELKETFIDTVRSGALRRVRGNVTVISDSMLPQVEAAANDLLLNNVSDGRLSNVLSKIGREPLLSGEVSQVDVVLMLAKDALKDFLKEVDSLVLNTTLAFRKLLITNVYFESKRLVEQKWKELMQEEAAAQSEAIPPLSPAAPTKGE
TbREL1 conf – TbREL1 inhibition, confirmation. shares compounds with TbREL1 inh. TbREL1 RNA ligation, FRET fluorescence. inhibition, % at 9.66 µM. hit rate 37% among 390. AID 1117282;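 active = mean inhibition across replicates above a set limit taken from the earlier primary screen, cut at about 11% in these data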;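 also: 0% = REL1 with substrate and DMSO and 100% = REL1 plus control inhibitor NSC42067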
* hit, by the source's call.

SMILES | TbREL1 inh | others
Cc1ccc(-c2nnc3n2N=C(c2ccc(-c4ccccc4)cc2)CS3)cc1 | 27* | TbREL1 conf=3
O=C(O)c1ccc([N+](=O)[O-])cc1 | 2
O=C(CCCC(=O)OCC(Cl)=C(Cl)Cl)Nc1ccccc1F | 0
COc1ccccc1OCCCC(=O)Nc1nnc(C2CCCO2)s1 (stereo unspecified) | -2
O=C(NCCc1ccccc1F)c1cc2ccccn2n1 | 1
COC(=O)C1=C(C)N(Cc2ccc(F)cc2)C(=S)NC1c1ccc(Cl)cc1 (stereo unspecified) | -1
N#C/C(=C/c1ccc(O)c(O)c1)C(=O)NCc1ccc(Cl)cc1 | 46* | TbREL1 conf=1
O=C(CN1CCN(c2ccc(O)cc2)CC1)Nc1ccc2c(c1)OCCO2 | -2
S=C(NNc1ccnc2cc(Cl)ccc12)Nc1ccccc1Cl | -1
COC(=O)c1ccc(/C=C/c2c(-c3ccsc3)sc3ccccc23)cc1 | 5
COc1ccc(NC(=O)CSc2nnc(NC(=O)c3ccco3)s2)cc1 | 6
O=C(NCc1ccc(Cl)cc1)C1CCC(CNc2c(N3CCCCC3)c(=O)c2=O)CC1 (stereo unspecified) | -2
CC(=O)Nc1cccc(NC=C(C#N)C#N)c1 | 3
O=C1c2ccccc2C(=O)N1CCOc1ccccc1Br | 4
C=CCN=C1NC(c2cccc(F)c2)C(C(=O)OC)=C(C)N1Cc1cccc(C(F)(F)F)c1 (stereo unspecified) | 11* | TbREL1 conf=12*
COc1cccc(CNC(=O)C(=O)NCCC2CCCCN2S(=O)(=O)c2ccccc2)c1 (stereo unspecified) | 0
O=C(NN1C(=O)CSC1=S)C(=O)NN1C(=O)CSC1=S | 38* | TbREL1 conf=19*
CC(C)c1ccc(C(C)NCCS(=O)(=O)c2ccc(Br)cc2)cc1 (stereo unspecified) | -2
Nc1nc(Nc2cccc(Cl)c2)nc(NCCO)c1[N+](=O)[O-] | 6
Cc1cccc(C(=O)Oc2ccc(/C=N/NC(=O)c3ccc(O)cc3)cc2)c1 | -4
O=C(OCCCc1cc2ccccc2c(=O)o1)c1ccco1 | 2
Cc1cc(C(=O)CN(Cc2ccc(F)cc2)S(=O)(=O)c2ccc3c(c2)OCCO3)c(C)n1C | -4
O=C(O)c1ccccc1-c1ccc(/C=C/c2cc(C(F)(F)F)[nH]c(=O)n2)o1 | -15
COCCN=c1scc(-c2ccco2)n1/N=C/c1ccc(O)c(O)c1O | 9
CN1C[C@@H]2[C@@H]3C(=O)N(Cc4ccccc4)C(=O)[C@@H]3[C@](Cc3ccccc3)(C1=O)N2C(=O)c1ccc(Cl)c(Cl)c1 | 7
SMILES | TbREL1 inh | others
Cc1cccc(NS(=O)(=O)c2ccc3c(c2)CCC(=O)N3)c1 | 6
CN(C)CCCN(C(=O)c1ccc(S(=O)(=O)N2CCc3ccccc32)cc1)c1nc2ccc(F)cc2s1 | 12* | TbREL1 conf=8
Cc1nc2c(C(=O)N3CCCC3)cnn2c(C)c1Cc1c(F)cccc1Cl | 7
COc1ccccc1NS(=O)(=O)c1cccc(C(=O)NNC(=O)c2ccc(NC(C)=O)cc2)c1 | 16* | TbREL1 conf=1
O=S(=O)(c1cc(C(F)(F)F)ccc1Cl)N1CCN(c2ncnc3ccccc23)CC1 | -2
CCCC[C@H]1C2CC(OC(=O)Nc3ccc(Br)cc3)C(C2)[C@H]2CCCCN21 (stereo partly specified) | 5
COc1ccc(C(=S)N2CCOCC2)cc1OS(=O)(=O)c1ccc(Br)cc1 | -6
O=c1c2c(O)cc(O)cc2oc2c(O)ccc(O[C@H]3O[C@@H](CO)[C@H](O)[C@@H](O)[C@@H]3O)c12 | 5
Cc1ccc(O)c(NC(=O)c2cccc(S(=O)(=O)N3CCCCC3)c2)c1 | -4
Cc1nc(N)nc(N)c1/C=C/C(C)(C)c1ccc(Cl)cc1 | 15* | TbREL1 conf=8
COc1ccc(OCc2nnc(SCC(=O)Nc3oc(C)c4c(C)n[nH]c(=O)c34)n2C)cc1 | 2
CCCN1C(=O)c2ccc(C(=O)NCc3ccco3)cc2C1=O | -1
O=C1NC[C@@H](Cc2ccc(O)cc2)N(CCc2cccc3ccccc23)C1=O | -3
C=CCc1c(C)nc2cc(-c3ccc(C)cc3)[nH]n2c1=O | -1
OCCNCCOCCOc1ccccc1-c1ccccc1 | 3
Cc1ccc(-c2ccc(CN3C(CC(C)C)C(=O)N(Cc4cn(CC5CCCCC5)nn4)CCS3(=O)=O)cc2)cc1 (stereo unspecified) | 0
COc1cc(/C=N/O)ccc1OCc1ccc(C(=O)O)cc1 | 1
COc1ccc(NC(=O)CC2C(=O)N(c3ccc(OC)cc3)C(=O)N2C(C)C)cc1 (stereo unspecified) | 2
CNS(=O)(=O)c1cccc(C(=O)OCC(=O)Nc2cc(F)ccc2F)c1 | 1
C[C@@H]1N[C@H]2N(C1=O)c1ccccc1[C@@]21C[C@@H]2C(=O)N[C@](C)(O1)c1nc3ccccc3c(=O)n12 | 2
N#Cc1ccccc1NC(=S)Nc1ccc(F)cc1 | 3
CCCOCC1CC(CCc2nc(=S)[nH][nH]2)C(=O)O1 (stereo unspecified) | 5
CCC[C@H]1[C@@H](NC(=O)C2CCCCC2)CC[C@@]23CCCN2C(=O)CCC[C@@H]13 | 36* | TbREL1 conf=0
COC(=O)C1=C(C)N(Cc2cccc(C(F)(F)F)c2)C(=NCc2ccc(C(F)(F)F)cc2)NC1c1ccc(C(F)(F)F)cc1 (stereo unspecified) | 8
O=C(/C=C/c1ccc(Cl)cc1)NCCc1ccccc1 | 0
SMILES | TbREL1 inh | others
CC(=O)N1CCN=C1SCc1ccc(Cl)cc1 | -4
S=C(NCc1ccco1)NCc1ccco1 | 17* | TbREL1 conf=2
CCCCOc1ccc(/C(O)=C2/C(=O)C(=O)N(CCCOC)C2c2ccncc2)cc1C (stereo unspecified) | -4
O=C(c1cc2cc(Cl)ccc2o1)N1CCCC1 | 2
COCCn1c(SCC(=O)c2ccc(Cl)cc2)nnc1C(C)C | -7
Cc1cc(C)n(CCC(=O)N/N=C/c2ccc(O)cc2O)n1 | 12* | TbREL1 conf=5
CCOc1ccc(NC(=O)CSc2nncc(=O)n2N)cc1 | 11* | TbREL1 conf=1
O=C(CN1CCOCC1)Nc1ccc2c(c1)OC(F)(F)O2 | 4
Cc1ccc(NC(=O)C2C3C=CC4(CN(Cc5cccnc5)C(=O)C24)O3)cc1 (stereo unspecified) | 1
Cc1nc2ccc(NC(=O)c3c(Cl)cccc3Cl)cc2c(=O)[nH]1 | 7
CN(C(=O)c1ccc(NC(=O)Cc2ccc(NC(=O)C3CCCN(C(=O)c4ccccc4)C3)cc2)cc1)C1CC1 (stereo unspecified) | -1
CCC(CC)C(=O)Nc1nnc(S(=O)(=O)N2CCCC2)s1 | 2
COC(=O)C1=C(C)N(C)C(=NCc2ccccc2C(F)(F)F)NC1c1cccc(F)c1 (stereo unspecified) | 13* | TbREL1 conf=18*
COc1ccc(/C=C/C(=O)NCCN=C2NS(=O)(=O)c3ccccc32)cc1 | 1
CN(C(=O)c1ccccc1C(=O)OCC(=O)c1ccc(F)c(F)c1)C1CCCCC1 | 12* | TbREL1 conf=2
Cc1[nH]c(-c2ccc(F)cc2)cc1C(=O)N1CCN(c2ccc(Cl)cc2)CC1 | -4
Cc1ccc(CONC(=O)c2ccccc2)cc1 | 3
Cc1ccc(C(=O)C2COC(=O)C2)cc1 (stereo unspecified) | 20* | TbREL1 conf=5
CN(c1ccc(OCC(=O)Nc2ccc3[nH]c(=O)[nH]c3c2)cc1)S(=O)(=O)c1ccc(Cl)cc1 | 0
COC(=O)c1ccc(NC(=O)COc2ccc(N(C)S(=O)(=O)c3ccc(C)cc3)cc2)cc1 | 0
O=C(CN1C(=O)NC2(CCCCCCC2)C1=O)Nc1ccc(Cl)cc1 | 3
O=C1CC(N2CCN(S(=O)(=O)c3ccccc3)CC2)C(=O)N1c1ccccc1 (stereo unspecified) | 2
CCN=C1SCC(=O)N1c1ccc(OC)cc1 | 5
Oc1ccc(-c2ccccc2F)c2cccnc12 | -4
COC(=O)C1=C(C)N(C)C(=NCc2ccc(OC)cc2)NC1c1ccccc1C(F)(F)F (stereo unspecified) | 6
COC(=O)C1=C(C)N(C)C(=NCc2ccccc2C(F)(F)F)NC1c1ccc(C(F)(F)F)cc1 (stereo unspecified) | 12* | TbREL1 conf=10
CCN(C(=O)COC(=O)c1cc(OC)c(OC)cc1[N+](=O)[O-])C1CCS(=O)(=O)C1 (stereo unspecified) | 0
COc1cccc(NC(=O)CSc2cccc[n+]2[O-])c1 | 2
O=C(NC1(O)C(=O)c2ccccc2C1=O)c1ccccc1 | 22* | TbREL1 conf=49*
Cc1cc(C)nc(NS(=O)(=O)c2ccc(NC(=S)NC(=O)c3ccco3)cc2)n1 | 7
